IP6K1 inh: blocks human inositol hexakisphosphate kinase 1 | 0.81% of 140,000 active | AID 1645851 | Q92551 | IP6K1 kinase, ADP-Glo luminescence, 2 h; active compounds read low | activity change, % (series mostly up to about 58 µM); in the data active means activity change below about -25%; further: on the % scale 0 is the no-effect control and ±100 the full control effect
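ADP-Glo luminescence measures ADP made by human IP6K1 during a 2 h RT reaction with ATP/IP6 (mix at 1.3 mM/130 uM); top library doses 57.5 and 19.1 uM final.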
KDM5B inh: KDM5B demethylase inhibition; KDM5B demethylase, FDH-coupled NADH fluorescence (FDH is formaldehyde dehydrogenase); Potency, µM (doses to about 57.7 µM), actives largely listed as inhibitors; 2.6% of 220,000 active; active means well fitted inhibition curve with a large enough effect; inconclusive means small, poorly fitted or top-dose-only effect; inactive means no such curve, though single readings can be large or run the other way; further: potency means the concentration at half of the fitted maximal effect; 0% is about no effect; nearly all actives have a fitted effect of over 70% in size
Target sequence (Q9UGL1 whole entry, looked up): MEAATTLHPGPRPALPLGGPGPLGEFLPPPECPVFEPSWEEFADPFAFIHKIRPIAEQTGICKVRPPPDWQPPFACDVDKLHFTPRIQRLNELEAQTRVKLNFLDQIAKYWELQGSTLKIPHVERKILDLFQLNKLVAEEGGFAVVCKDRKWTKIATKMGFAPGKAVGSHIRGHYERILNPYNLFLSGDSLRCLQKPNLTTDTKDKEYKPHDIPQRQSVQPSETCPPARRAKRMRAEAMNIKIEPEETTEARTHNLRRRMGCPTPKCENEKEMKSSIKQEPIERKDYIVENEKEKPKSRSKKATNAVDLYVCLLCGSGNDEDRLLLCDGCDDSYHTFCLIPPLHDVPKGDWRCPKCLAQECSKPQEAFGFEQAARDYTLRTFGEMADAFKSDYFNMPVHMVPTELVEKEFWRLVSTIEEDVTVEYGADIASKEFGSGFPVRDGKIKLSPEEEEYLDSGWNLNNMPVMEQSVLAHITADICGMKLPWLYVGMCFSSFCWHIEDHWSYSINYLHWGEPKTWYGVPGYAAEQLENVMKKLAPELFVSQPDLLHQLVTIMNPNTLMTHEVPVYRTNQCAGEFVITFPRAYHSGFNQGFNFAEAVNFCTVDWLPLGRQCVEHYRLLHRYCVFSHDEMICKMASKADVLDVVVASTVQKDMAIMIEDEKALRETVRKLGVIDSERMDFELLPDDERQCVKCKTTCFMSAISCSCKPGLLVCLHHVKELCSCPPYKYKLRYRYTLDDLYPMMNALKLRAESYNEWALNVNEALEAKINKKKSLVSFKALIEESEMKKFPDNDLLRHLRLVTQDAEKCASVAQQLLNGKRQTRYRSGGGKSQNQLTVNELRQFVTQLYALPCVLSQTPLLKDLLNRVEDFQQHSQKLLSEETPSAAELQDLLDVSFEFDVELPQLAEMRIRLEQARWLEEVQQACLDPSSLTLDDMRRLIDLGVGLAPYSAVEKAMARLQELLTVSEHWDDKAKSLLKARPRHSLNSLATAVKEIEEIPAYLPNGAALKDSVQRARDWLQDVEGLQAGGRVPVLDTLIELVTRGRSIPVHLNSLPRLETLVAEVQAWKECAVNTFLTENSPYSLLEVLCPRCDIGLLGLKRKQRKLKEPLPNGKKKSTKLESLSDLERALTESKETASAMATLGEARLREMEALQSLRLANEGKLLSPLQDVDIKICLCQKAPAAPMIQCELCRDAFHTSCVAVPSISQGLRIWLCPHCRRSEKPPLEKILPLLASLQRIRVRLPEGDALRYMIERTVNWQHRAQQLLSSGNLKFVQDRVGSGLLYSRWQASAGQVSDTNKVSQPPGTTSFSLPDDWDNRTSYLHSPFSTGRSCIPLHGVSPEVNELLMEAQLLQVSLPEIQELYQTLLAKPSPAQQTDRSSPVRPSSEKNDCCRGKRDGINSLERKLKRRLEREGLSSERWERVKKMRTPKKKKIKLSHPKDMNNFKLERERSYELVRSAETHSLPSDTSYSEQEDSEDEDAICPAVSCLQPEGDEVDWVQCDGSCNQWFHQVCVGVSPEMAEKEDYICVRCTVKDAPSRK
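qHTS format, multiple compound concentrations. Buffer 50 mM HEPES pH 7.5/0.01% Tween-20; 200 nM KDM5BΔAP final; 10 min compound preincubation; substrate-mix levels 12.5 µM peptide, 25 µM α-KG, 0.25 mM NAD⁺; 30 min RT; ΔRFU.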
Active calls of the source: *; i = inactive; ? = inconclusive; . = no result shown. This is a sample that favours compounds with a hit; in the whole collection about 2.8% have one here.

SMILES	IP6K1 inh	KDM5B inh
CSc1ccc(/C=C2\N=C(c3ccco3)OC2=O)cc1	.	i
O=C(NCC1CNCCOC1)c1ccc2nc(-c3ccc(F)cc3)cn2c1 (centres undefined)	-1	28µM*
O=C(NC1CCOCC1)C1CCCCN1Cc1ccc(-c2cccs2)cc1 (centres undefined)	1	.
OC1CN(Cc2ccc(-c3cnc4c(OCc5ccccc5)nccn34)cc2)C1	5	32µM*
Cc1nc2c(c(=O)[nH]1)C(c1cc(F)cc(F)c1)CC(=O)N2 (centres undefined)	.	i
Cn1ncc2c(C(=O)NCC(F)(F)F)cc(C(C)(C)C)nc21	-6	.
COc1ccccc1-c1nc(S(=O)(=O)c2ccc3c(c2)OCCO3)c(NCCCN(C)C)o1	.	i
Cc1noc(-c2ccn3c(CNC(=O)c4cc(Cl)ccc4F)nnc3c2)n1	7	?
COc1cccc(CN2CCNc3cnc(OCc4cccnc4)cc3C2)c1	-13	35µM*
O=C(NCCn1cccn1)C1CCC(=O)N(C2CCCCCC2)C1 (centres undefined)	-1	i
CC(CCc1ccccc1)NC(=O)Cn1ccn2nc3c(c2c1=O)CCCC3 (centres undefined)	-4	20µM*
Cc1[nH]c(=O)c(C#N)cc1C(=O)N1CCCC2(CCC(=O)N(C3CC3)C2)C1 (centres undefined)	5	28µM*
CCn1ccc(C(=O)N2CCCn3cc(-c4cccc(C#N)c4)nc32)n1	-11	?
COc1ccccc1-c1nc2nccc(-c3cc(OC)c(OC)c(OC)c3)n2n1	7	25µM*
CCOC(=O)c1c(C)c(-c2ccccc2)n(CC(=O)NCCN(C)C)c1C	.	i
COc1nccnc1NC1CCN(S(=O)(=O)c2cnc[nH]2)CC1	7	?
CC(NC(=O)c1cccc(C#N)c1)C(=O)N1CCN(c2ccccn2)CC1 (centres undefined)	1	25µM*
O=C(Nc1ccccc1)N1C[C@@H]2C[C@H](C1)c1ccc(-c3cccc(C(F)(F)F)c3)c(=O)n1C2	11	32µM*
COc1ccccc1C(=O)NCc1nnc2ccc(-c3ccc(C)cc3)nn12	-2	13µM*
CCc1nc2nccc(-c3ccc(OC)cc3F)n2n1	-9	i
COc1cccc(-c2ccc(CN3CCCC(NC(=O)C4CCCC4)C3)cc2)c1 (centres undefined)	10	.
COc1cccc(-c2ccc(C(=O)N3CCC(N[S+](=O)([O-])CCC(F)(F)F)CC3)cc2)c1	4	.
COc1cccc(-c2ccc(C(=O)NCCN[S+](=O)([O-])c3c(C)noc3C)cc2)c1	-13	.
Cc1ccc2cc(CCC(=O)NCCCN3CCCC3=O)c(=O)[nH]c2c1	30	?
COc1cccc(-c2ccc(CN3CCCC(NC(=O)N(C)C)C3)cc2)c1 (centres undefined)	-5	.
SMILES	IP6K1 inh	KDM5B inh
CCCc1noc(-c2cccn3c(CNC(=O)c4cc(C)ccc4C)nnc23)n1	3	28µM*
CCCC(C)C(=O)N1CCc2[nH]nc(C(=O)NCCCc3ccccc3)c2C1 (centres undefined)	2	.
CC(C)c1noc([C@@H]2Cc3nc[nH]c3CN2Cc2ccc(F)cc2)n1	-10	28µM*
Cc1noc(C)c1-c1cnc(Nc2ccncc2)c2c1CCO2	-17	?
COc1ccc(-c2cc(-c3cccc(NC(C)=O)c3)cn3cncc23)cc1	-9	8.9µM*
Cc1cccc(CN2CCNc3cnc(OCc4cccnc4)cc3C2)c1	2	18µM*
COCc1nc2nc(-c3ccccc3)c(-c3cccc(NC(C)=O)c3)cc2n1C	16	i
COCCNc1nc2cc(C(=O)N3CC[C@H](CO)[C@@H](O)C3)ccc2n1C	-10	28µM*
Cc1ccc(NC(=O)c2csc3c2CCCCC3)cc1C	.	i
CCc1noc(-c2cccn3c(CNC(=O)c4ccccc4OC)nnc23)n1	-1	?
O=C(NCC1Cn2cccc2CN1Cc1ccccc1)c1ccncc1 (centres undefined)	-10	28µM*
C=CCNc1oc(COc2ccc(Br)cc2)nc1C#N	.	i
O=C(NC1CCCC1)NC1CCCN(Cc2ccc(-c3cncnc3)cc2)C1 (centres undefined)	18	.
O=c1c(-c2cccc(C(F)(F)F)c2)ccc2n1C[C@H]1C[C@@H]2CN(S(=O)(=O)c2ccccc2)C1	7	?
CC(NC(=O)c1csc2nc(-c3cccc(C(F)(F)F)c3)cn12)c1ccncn1 (centres undefined)	2	?
COCCNC(=O)c1ccc2c(c1)N(C)C(CC(=O)NCc1ccoc1)CO2 (centres undefined)	-5	28µM*
COc1ccc(C(=O)Nc2ccc3n(c2=O)C[C@H]2C[C@@H]3CN(C(=O)CCCC(=O)O)C2)cc1	-1	i
COc1cncc(Nc2ncc(-c3cccc(F)c3)c3c2OCC3)c1	-14	32µM*
O=C(NCCc1ccc(Cl)cc1)c1nc(-c2cccc(C(F)(F)F)c2)c2cnccn12	0	32µM*
COc1ccc2[nH]c(C(=O)N3CCCCCNC(=O)[C@@H]4CCC[C@@H]43)cc2c1	0	28µM*
O=C(C1CCC1)N1CCCC(Cc2nc(C3CCOCC3)no2)C1 (centres undefined)	13	35µM*
COc1cccc(-c2ccc(CN3CCCC(NC(=O)c4cccc(Cl)c4)C3)cc2)c1 (centres undefined)	4	.
COc1ccc2cc(-c3nc(-c4ccccc4F)no3)c(=O)oc2c1	.	i
Cc1cccc(OCCCN)c1	.	i
O=C(/C=C/c1ccc(-c2ccc(Cl)c(Cl)c2)o1)c1ccc(Br)cc1	.	i
SMILES	IP6K1 inh	KDM5B inh
c1cncc(-c2cc(-c3ccc4cn[nH]c4c3)cn3cncc23)c1	1	35µM*
O=C(NCC1Cn2cccc2CN1Cc1ccccc1)Nc1ccccc1 (centres undefined)	-10	.
Cc1cc(Cn2cc3c4c(cccc42)[C@H](CC(C)C)N[C@H](C(=O)NCc2ccccn2)C3)no1	4	i
COc1cc(CC(=O)OCc2ccccc2Br)cc(OC)c1OC	.	i
COCCNC(=O)C1CCN(c2nc3ccccc3nc2C(F)(F)F)CC1	0	i
CC(C)(C)C(=O)N[C@H]1CO[C@H]2[C@@H]1OC[C@@H]2Nc1nccc(-c2cccc(F)c2)n1	-6	?
O=C(c1ccc(Cl)cc1)N1CCC([C@@H]2CNC[C@H]2CO)CC1	16	i
Cc1ccccc1C(=O)Nc1nonc1-c1ccc(Cl)cc1	.	i
CC1(C(=O)NCCCn2ccnc2)CCCc2cnc(Nc3ccccc3)nc21 (centres undefined)	-4	i
COc1ccc(Nc2ccnc(N3CCCC(C(=O)N4CCCC(C)C4)C3)n2)cc1 (centres undefined)	12	.
c1cncc(Nc2cc3c(cn2)CN(Cc2ccsc2)CCN3)c1	-17	i
CNC(=O)c1cc(C2CC2)nc2c1c(C1CCN([S+](=O)([O-])c3c(C)noc3C)C1)nn2C (centres undefined)	-1	.

High-throughput results as filed in PubChem BioAssay.
